Data from PubChem BioAssay (Tox21).
Inconclusive results are not listed. The source made the active and inactive calls. Unless noted, calls follow the shape of the dose curve; as a rule, active = well fitted curve in the direction sought with a large enough effect in the repeat runs; inconclusive = weak or mixed curves; inactive = no such curve, though single readings can be large; an effect the other way counts as inactive or inconclusive.

Tests used:
[1] = qHTS assay for small molecule agonists of the p53 signaling pathway (AID 651631; calls by dose curve; also: nearly all actives have a fitted effect of over 15% in size)
How it was run: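 We treat p53RE-bla HCT-116 cells with compounds for 16 h at 37 °C, add LiveBLAzer B/G FRET substrate for 2 h at room temperature, and measure fluorescence intensity.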

[2] = qHTS assay for small molecule agonists of the p53 signaling pathway - cell viability (AID 651633; calls by dose curve;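 also: p53RE-bla HCT reporter cells with a stable beta-lactamase p53 reporter; series mostly up to about 83 µM; nearly all actives have a fitted effect of over 30% in size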)
How it was run: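 p53RE-bla cells, seeded at 4,000 per well and rested 5 h at 37 C/5% CO2, received compounds in DMSO for 16 h at 37 C. CellTiter-Glo was then added, and luminescence was read after 30 min at room temperature to gauge cytotoxicity.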

[3] = qHTS assay for small molecules that induce genotoxicity in human embryonic kidney cells expressing luciferase-tagged ATAD5 - cell viability (AID 651634; calls by dose curve; also: nearly all actives have a fitted effect of over 25% in size)
How it was run: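 Here HEK293T cells with the ATAD5 luciferase reporter are incubated with test compounds for 15.5 hr, and cytotoxicity is then gauged by measuring protease activity in live cells using fluorescence.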

[4] = qHTS assay for small molecule disruptors of the mitochondrial membrane potential - cell viability (AID 720634; calls by dose curve;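 also: human HepG2 liver cancer cells; series mostly up to about 83 µM; nearly all actives have a fitted effect of over 20% in size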)
How it was run: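 Viability of HepG2 cells is scored from ATP content by luminescence; cells are exposed to compound for 1 hr at 37 C and 5% CO2, then dosed with m-MPI dye before the CellTiter-Glo reagent.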

[5] = qHTS assay for small molecule disruptors of the mitochondrial membrane potential (AID 720635)
How it was run: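 HepG2 cells (2,000/well) attached overnight at 37C, then took compound for 1 hr at 37C, 5% CO2. Mito-MPS dye was added for 30 min; fluorescence was read at 490/535 nm (monomers) and 540/590 nm (aggregates).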

[6] = qHTS assay to test for compound auto fluorescence at 590 nm (red) in HepG2 cells (AID 720674)
How it was run: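 Intrinsic compound fluorescence in the red window (Ex/Em 540/590 nm) is measured in attached HepG2 cells exposed for 1 hr, DMSO vehicle as baseline, benchmarked to Rose Bengal sodium.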

[7] = qHTS assay to test for compound auto fluorescence at 535 nm (green) in HepG2 cells (AID 720675)
[8] = qHTS assay to test for compound auto fluorescence at 460 nm (blue) in HEK293 cells (AID 720678)
How it was run: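 After cell attachment (4-5 hr, 37C), compounds were pinned onto HEK293 monolayers in 10% dialyzed FBS medium. The blue channel (405/460 nm) was read following overnight culture. Equivalency was calculated against triamterene.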

[9] = qHTS assay to test for compound auto fluorescence at 590 nm (red) in HEK293 cells (AID 720679)
How it was run: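 Plates of HEK293 cells (10% dialyzed FBS) are treated with 23 nL compound or DMSO vehicle after a 4-5 hr attachment period, incubated overnight at 37C, and read for red fluorescence at 540/590nm.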

[10] = qHTS assay to test for compound auto fluorescence at 535 nm (green) in HEK293 cells (AID 720680)
[11] = qHTS assay to test for compound auto fluorescence at 460 nm (blue) in HEK293 cell free culture (AID 720681)
How it was run: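 Test compounds were pinned into cell-free culture medium (DMEM with 10% FBS) and fluorescence was read directly at Ex/Em 405/460 nm. Signals were expressed as fluorescence equivalents of triamterene, with DMSO vehicle as control.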

[12] = qHTS assay to test for compound auto fluorescence at 535 nm (green) in HEK293 cell free culture (AID 720682)
How it was run: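 Green-channel intensity (Ex/Em 485/535 nm) was recorded from compound-treated wells containing only DMEM with 10% FBS. Fluorescein provided the equivalency standard.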

[13] = qHTS assay to test for compound auto fluorescence at 590 nm (red) in HEK293 cell free culture (AID 720683)
How it was run: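 Tox21 10K library compounds were pinned into cell-free DMEM with 10% FBS and fluorescence was read at excitation 540 nm. Activity is expressed as Rose Bengal sodium equivalency.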

[14] = qHTS assay to test for compound auto fluorescence at 590 nm (red) in HepG2 cell free culture (AID 720684)
How it was run: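 Ex 540 / Em 590 nm read of compound in cell-free MEM (10% FBS). Rose Bengal sodium reference.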

[15] = qHTS assay to test for compound auto fluorescence at 460 nm (blue) in HepG2 cell free culture (AID 720685)
How it was run: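 Cell-free plates of MEM plus 10% FBS received 23 nL compound or DMSO vehicle; blue-channel (405/460 nm) intensity scored against triamterene as reference fluorophore.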

[16] = qHTS assay to test for compound auto fluorescence at 535 nm (green) in HepG2 cell free culture (AID 720686)
[17] = qHTS assay to test for compound auto fluorescence at 460 nm (blue) in HepG2 cells (AID 720687)
How it was run: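 Cells (2,000/well in MEM with 10% FBS) attached overnight at 37 C, then were exposed to compound or DMSO for 1 hr at 37 C, 5% CO2. Fluorescence read at Ex/Em 405/460 nm, expressed as triamterene-equivalent signal.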

[18] = qHTS assay for small molecules that induce genotoxicity in human embryonic kidney cells expressing luciferase-tagged ATAD5 (AID 651632); also: nearly all actives have a fitted effect of over 15% in size
How it was run: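 DMSO vehicle served as the control. HEK293T reporter cells, 16 hr at 37C, then 30 min Amplite at room temperature; ATAD5 induction is measured as luciferase activity.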

[19] = biological target: Glucocorticoid receptor (Homo sapiens) (UniProt P04150); assay: qHTS assay to identify small molecule agonists of the glucocorticoid receptor (GR) signaling pathway (AID 720691; active = well fitted activation curve with a large enough effect in the signal ratio in the repeat runs, not every such curve was filed as active; the % refers to the signal ratio)
Chain of Glucocorticoid receptor (Homo sapiens) (P04150 whole entry, looked up): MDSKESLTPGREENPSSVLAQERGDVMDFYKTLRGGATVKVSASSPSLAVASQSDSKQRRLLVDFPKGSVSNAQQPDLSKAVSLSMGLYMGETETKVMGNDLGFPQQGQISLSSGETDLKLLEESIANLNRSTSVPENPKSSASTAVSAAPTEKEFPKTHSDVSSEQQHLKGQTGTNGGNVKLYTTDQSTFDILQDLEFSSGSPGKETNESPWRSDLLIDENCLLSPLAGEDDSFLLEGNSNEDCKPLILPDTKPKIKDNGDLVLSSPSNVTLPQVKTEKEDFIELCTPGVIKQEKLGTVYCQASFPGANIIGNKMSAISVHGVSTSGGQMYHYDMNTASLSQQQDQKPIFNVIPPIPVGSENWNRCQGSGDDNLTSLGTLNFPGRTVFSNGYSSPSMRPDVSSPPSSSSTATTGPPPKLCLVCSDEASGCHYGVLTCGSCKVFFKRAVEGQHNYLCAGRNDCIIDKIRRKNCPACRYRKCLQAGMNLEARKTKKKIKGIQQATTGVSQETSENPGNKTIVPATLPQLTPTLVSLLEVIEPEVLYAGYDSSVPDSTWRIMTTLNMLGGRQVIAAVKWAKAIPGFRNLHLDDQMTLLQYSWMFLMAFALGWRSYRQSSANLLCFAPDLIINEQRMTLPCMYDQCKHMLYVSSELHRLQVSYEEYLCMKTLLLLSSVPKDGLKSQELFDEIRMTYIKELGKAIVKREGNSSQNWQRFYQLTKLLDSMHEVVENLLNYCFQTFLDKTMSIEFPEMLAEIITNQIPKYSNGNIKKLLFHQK
How it was run: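 Compounds in DMSO, alongside positive controls, were added to GR-bla HeLa reporter cells and incubated 18 h at 37 C; GRE-driven beta-lactamase was detected by fluorescence after 2 h with FRET substrate at room temperature.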

[20] = biological target: Glucocorticoid receptor (Homo sapiens) (UniProt P04150); assay: qHTS assay to identify small molecule antagonists of the glucocorticoid receptor (GR) signaling pathway (AID 720692; active = well fitted inhibition curve with a large enough effect in the signal ratio in the repeat runs, not every such curve was filed as active; the % refers to the signal ratio)
How it was run: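 In a 1536-well cell format, compounds were added 4 h after seeding GR-bla HeLa cells, together with dexamethasone at 5 nM final; reporter activity was measured by FRET-substrate fluorescence following 18 h at 37 C.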

Measured: Potency

O=c1[nH]c(=O)n([C@H]2C[C@H](O)[C@@H](CO)O2)cc1I
not listed: [18] | [19] | [20]
inactive: all other assays above

C1OCOCO1
not listed: [3]
inactive: all other assays above

CC(C)NC(=O)NC(C)C
not listed: [1] | [5] | [20]
inactive: all other assays above

O=C(CCCN1CCN(c2ccccn2)CC1)c1ccc(F)cc1
not listed: [3] | [14] | [19] | [20]
inactive: all other assays above

CC(C)=CCCC(C)CC(=O)O (stereo not given)
not listed: [1] | [20]
inactive: all other assays above

CC(=O)CC(C)C
not listed: [1]
inactive: all other assays above

C[N+](C)(C)CC(O)CC(=O)[O-] (stereo not given)
not listed: [3]
inactive: all other assays above
